# In article PMC12864922, “TDP-43 directly inhibits mRNA accumulation in neurites through modulation of mRNA stability”:
# Where a chain is given by its changes, count along the chain named. The full ranking holds about 9,900 sequences; the median of “r (bound/input frequency ratio)” is about 0.7, and the highest 2% start at about 6.5. For the sample, the highest values were picked, then their nearest neighbours and some sequences at random.
# B1: ENSMUSG00000004113.301|Cacna1b (ssRNA)
# RNA: GGGAGUUCUACAGUCCGACGAUCGCUUCGAUAUCCGCAUGCUAAGGCACUCCUUGGUGUGGUCUCUCUGUUUUGAAACUUCUGAUGACUUCUUGGUGGCUUGUUGUCUUCUACCCCAUGUUUCUCACAGGAUCUGUGUGUGUGUGUGUGUGUGUGUGUGUGUGUGUGUGUGUGUGUGUUAGCAUGUGUGUAUUAGCGUGUGUGAGUGUGUGAGCAUGCACGAGUCAUAGGAGAUGCAGGUGUAUGUGUGUGGUGUGCAUAUGUGUAUGUGUGUGUGUGUGUGUGUGUGUGUAGGUGUGUUCAGCUCUUGCGGUCGCACUAGUGUGGAAUUCUCGGGUGUCAAGG
# B2: ENSMUSG00000090935.77|Synj2bp|54:58 (ssRNA)
# RNA: GGGAGUUCUACAGUCCGACGAUCGCUUCGAUAUCCGCAUGCUACUUUGUCAGCAUAGGCAGGAGUCCUUUAGGAUUUCUGCCUAUCAGUAAAAGAACAUACUAACCCAAGUUCUACCUUCAGUGGAUUAAAGUUUCAUUAAGUGAAAAUGGAAAGAAAGUAGAAUUACUUGGUAAGAGGCCAAAUGAGGAUACAGAGGCUGAAGAAGAUUGAAAGGAGCUAGUGUAAACAAACAAACAAACAAACAAACAAAAAACCAAACCCCAAAACAAAAACAAAAACAAAACAAAAUUGGAGAAAGCAGCUCUUGCGGUCGCACUAGUGUGGAAUUCUCGGGUGUCAAGG
# B3: ENSMUSG00000090935.14|Synj2bp|150:154 (ssRNA)
# RNA: GGGAGUUCUACAGUCCGACGAUCGCUUCGAUAUCCGCAUGCUAGAGAGCAGUCAGAUAUGAACGGACGGGUGGAUUAUUUAGUCACGGAGGAAGAGAUCAACCUGACGAGAGGACCUUCGGGUAAAUGGCCAAGAUCUGAAGAACCUGCUGCACCAAGAUGCUGUAGACCUCUUCCGUAAUGCGGGAUGUGCACACACCCUGAGAGUACAGCACAGGUUACCAGUGCAGAAUGGACCUAUAGUACAUCGAGGUGAAGGAGAGCCAAGUGGAGUUCCUGUAGCUAUGGUGCUGCUACCAGUGUUCUCUUGCGGUCGCACUAGUGUGGAAUUCUCGGGUGUCAAGG
# B4: ENSMUSG00000090935.23|Synj2bp (ssRNA)
# RNA: GGGAGUUCUACAGUCCGACGAUCGCUUCGAUAUCCGCAUGCUAUCAACCUGACGAGAGGACCUUCGGGUAAAUGGCCAAGAUCUGAAGAACCUGCUGCACCAAGAUGCUGUAGACCUCUUCCGUAAUGCGGGAUGUGCUGUGUCCCUGAGAGUACAGCACAGGUUACCAGUGCAGAAUGGACCUAUAGUACAUCGAGGUGAAGGAGAGCCAAGUGGAGUUCCUGUAGCUAUGGUGCUGCUACCAGUGUUUGCCCUCACCAUGGUAGCAGUUUGGGCCUUCGUGAGAUACCGAAAGCAGCUUUGCUCUUGCGGUCGCACUAGUGUGGAAUUCUCGGGUGUCAAGG
# B5: ENSMUSG00000031028.306|Tub|133:137 (ssRNA)
# RNA: GGGAGUUCUACAGUCCGACGAUCGCUUCGAUAUCCGCAUGCUAAUUGCCAUCAGAGAACCCUCAGCGAGGUAGCCUUUGUUUACAGUCUAGUUUCUAGAGGGCAGUAGGACUUCCAUGCUGGGGCUGGCCUAUCUCCUGAUGAAAGAUUACAGUGCCAUCUCCUUCCCAUAGUUCACACACUGCCCUCCCUCCCUGACUUUAUAGGGAGAAAUCUCCUGACAUUAGAGGUGAUAGAAACCAGAGCUUUAGUCUAGUCAGGCUGUUUCUCUGGGUUGACAAGUUUAAGGUUGAACAGGCUGAUUCUCUUGCGGUCGCACUAGUGUGGAAUUCUCGGGUGUCAAGG
# B6: ENSMUSG00000004113.120|Cacna1b (ssRNA)
# RNA: GGGAGUUCUACAGUCCGACGAUCGCUUCGAUAUCCGCAUGCUAGGGACUUUCUGAGCCUCGUGGAGAGUGUGGUUUGUCCAAAUGUGUGGCAUGGGAGAUAGGGUACCCCUGAAAGCAAGGAAAGGAGCCCAGCUGUGGCCUGGUAGCACCUGCCGGCACCAGUGAUCUCACGUCUCUUGUGGUCUUGGAGUCAAAUAGCACAUGUAUGUAGAGAUGCGCUCAAGGGCCUGCCUUUCACCUACACUGUCACCAUAACAGGGACCAAAUCUGGAGGAUGUCCUUGCUGUUGAUUCUGGUUUUCACUCUUGCGGUCGCACUAGUGUGGAAUUCUCGGGUGUCAAGG
# B7: ENSMUSG00000061578.1213|Ksr2|85:89 (ssRNA)
# RNA: GGGAGUUCUACAGUCCGACGAUCGCUUCGAUAUCCGCAUGCUAUCUCACACCCCUGUCCCCGUCCCCUCCACCCCCCGGCAGCAUGCUUCACUCUAUGAAUGAGCCGCUGGGAUAUUGACAUGGAGAACACAUGAUGGAAAAAGCCUCCACACCCAACAUAACUCUCCAGAGAGAUAUUGAAAGUGAUGGGCAGAGAGUCUGACAAUGACCCAGGGGUCAUUGUGAGUCCUAGGCUGAAUCUGUAAUGGGGUCCAAAGUGCAGGAGAGACUGCAUUCACCUUGUUGGUGGGGUGGGGCUUCUUCUCUUGCGGUCGCACUAGUGUGGAAUUCUCGGGUGUCAAGG
# B8: ENSMUSG00000061578.1432|Ksr2 (ssRNA)
# RNA: GGGAGUUCUACAGUCCGACGAUCGCUUCGAUAUCCGCAUGCUAGUCUCUCUCACUCAUUGCCAACAUGUUGCUGGGAAAGAAUAUUUGAUUUAGAUGCCAAUCAGGAAGGCAAGUAGGAUGGAUGGAUGAGUGAGUGGAUAGGUAGGUAUAUAAAUGGAUGGAUGGGUGAUGGAUGGGUAAAUGAAUGGAUAGGUAUGUGAAUGAAUGGAUGAUGGAUGAAUGGAUGGGUAGGUGGGUAGAUAGGUAUAUGAAUGAAUGGAUGAAUGGAUGGGUGAAUGGAUGGAUAGGUAUGUGAAUAAAUGCUCUUGCGGUCGCACUAGUGUGGAAUUCUCGGGUGUCAAGG
# B9: ENSMUSG00000061578.1430|Ksr2 (ssRNA)
# RNA: GGGAGUUCUACAGUCCGACGAUCGCUUCGAUAUCCGCAUGCUAGUCUUGCUCUCUGUCUCUCUCACUCAUUGCCAACAUGUUGCUGGGAAAGAAUAUUUGAUUUAGAUGCCAAUCAGGAAGGCAAGUAGGAUGGAUGGAUGAGUGAGUGGAUAGGUAGGUAUAUAAAUGGAUGGAUGGGUGAUGGAUGGGUAAAUGAAUGGAUAGGUAUGUGAAUGAAUGGAUGAUGGAUGAAUGGAUGGGUAGGUGGGUAGAUAGGUAUAUGAAUGAAUGGAUGAAUGGAUGGGUGAAUGGAUGGAUAGGUACUCUUGCGGUCGCACUAGUGUGGAAUUCUCGGGUGUCAAGG
# B10: ENSMUSG00000061578.1433|Ksr2 (ssRNA)
# RNA: GGGAGUUCUACAGUCCGACGAUCGCUUCGAUAUCCGCAUGCUACUCACUCAUUGCCAACAUGUUGCUGGGAAAGAAUAUUUGAUUUAGAUGCCAAUCAGGAAGGCAAGUAGGAUGGAUGGAUGAGUGAGUGGAUAGGUAGGUAUAUAAAUGGAUGGAUGGGUGAUGGAUGGGUAAAUGAAUGGAUAGGUAUGUGAAUGAAUGGAUGAUGGAUGAAUGGAUGGGUAGGUGGGUAGAUAGGUAUAUGAAUGAAUGGAUGAAUGGAUGGGUGAAUGGAUGGAUAGGUAUGUGAAUAAAUGGAUGGACUCUUGCGGUCGCACUAGUGUGGAAUUCUCGGGUGUCAAGG
# B11: ENSMUSG00000061578.1433|Ksr2|145:149;240:244 (ssRNA)
# RNA: B10 RNA with G188C, U189A, A190U, U191A, G192C, G283C, U284A, A285U, U286A, G287C
# B12: ENSMUSG00000061578.1432|Ksr2|151:155;246:250 (ssRNA)
# RNA: B8 RNA with G194C, U195A, A196U, U197A, G198C, G289C, U290A, A291U, U292A, G293C
# B13: ENSMUSG00000061578.1431|Ksr2|157:161;252:256 (ssRNA)
# RNA: GGGAGUUCUACAGUCCGACGAUCGCUUCGAUAUCCGCAUGCUACUCUCUGUCUCUCUCACUCAUUGCCAACAUGUUGCUGGGAAAGAAUAUUUGAUUUAGAUGCCAAUCAGGAAGGCAAGUAGGAUGGAUGGAUGAGUGAGUGGAUAGGUAGGUAUAUAAAUGGAUGGAUGGGUGAUGGAUGGGUAAAUGAAUGGAUAGCAUACUGAAUGAAUGGAUGAUGGAUGAAUGGAUGGGUAGGUGGGUAGAUAGGUAUAUGAAUGAAUGGAUGAAUGGAUGGGUGAAUGGAUGGAUAGCAUACUGAACUCUUGCGGUCGCACUAGUGUGGAAUUCUCGGGUGUCAAGG
# B14: ENSMUSG00000061578.1434|Ksr2|139:143;234:238 (ssRNA)
# RNA: GGGAGUUCUACAGUCCGACGAUCGCUUCGAUAUCCGCAUGCUACAUUGCCAACAUGUUGCUGGGAAAGAAUAUUUGAUUUAGAUGCCAAUCAGGAAGGCAAGUAGGAUGGAUGGAUGAGUGAGUGGAUAGGUAGGUAUAUAAAUGGAUGGAUGGGUGAUGGAUGGGUAAAUGAAUGGAUAGCAUACUGAAUGAAUGGAUGAUGGAUGAAUGGAUGGGUAGGUGGGUAGAUAGGUAUAUGAAUGAAUGGAUGAAUGGAUGGGUGAAUGGAUGGAUAGCAUACUGAAUAAAUGGAUGGAUGGAUGCUCUUGCGGUCGCACUAGUGUGGAAUUCUCGGGUGUCAAGG
# B15: ENSMUSG00000061578.1429|Ksr2 (ssRNA)
# RNA: GGGAGUUCUACAGUCCGACGAUCGCUUCGAUAUCCGCAUGCUAAGAUCUGUCUUGCUCUCUGUCUCUCUCACUCAUUGCCAACAUGUUGCUGGGAAAGAAUAUUUGAUUUAGAUGCCAAUCAGGAAGGCAAGUAGGAUGGAUGGAUGAGUGAGUGGAUAGGUAGGUAUAUAAAUGGAUGGAUGGGUGAUGGAUGGGUAAAUGAAUGGAUAGGUAUGUGAAUGAAUGGAUGAUGGAUGAAUGGAUGGGUAGGUGGGUAGAUAGGUAUAUGAAUGAAUGGAUGAAUGGAUGGGUGAAUGGAUGGACUCUUGCGGUCGCACUAGUGUGGAAUUCUCGGGUGUCAAGG
# B16: ENSMUSG00000061578.1430|Ksr2|163:167 (ssRNA)
# RNA: B9 RNA with G206C, U207A, A208U, U209A, G210C
# Molecular target: TDP-43 (Homo sapiens, UniProt Q13148 1-414)
# Experiment: RNA Bind-n-Seq with designed 260-mer pool; 25 mM Tris-HCl, 150 mM KCl, 3 mM MgCl2, BSA (printed 500 mg/mL), 20 units/mL SUPERase IN; pH not stated; 500 nM RNA pool, 1 h, 4 C; TDP-43 5, 50, 500 nM; high values mean tight binding
# Conditions: protein: recombinant; tags: SBP (GST cleaved off with PreScission; pGEX-GST-SBP)
# Outline: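 For each oligo, R gives binding as its mapped-read-normalized abundance after pulldown divided by its abundance in input. Bead-captured SBP-tagged TDP-43 (5, 50 or 500 nM) was incubated with 500 nM of an in vitro-transcribed 260-nt 3′ UTR oligo pool for 1 h at 4 °C in 25 mM Tris-HCl, 150 mM KCl, 3 mM MgCl2, BSA and SUPERase IN on streptavidin beads. Washed, biotin-eluted RNA was reverse transcribed, PCR-amplified and sequenced.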
# TDP-43, sequence (Q13148 whole entry): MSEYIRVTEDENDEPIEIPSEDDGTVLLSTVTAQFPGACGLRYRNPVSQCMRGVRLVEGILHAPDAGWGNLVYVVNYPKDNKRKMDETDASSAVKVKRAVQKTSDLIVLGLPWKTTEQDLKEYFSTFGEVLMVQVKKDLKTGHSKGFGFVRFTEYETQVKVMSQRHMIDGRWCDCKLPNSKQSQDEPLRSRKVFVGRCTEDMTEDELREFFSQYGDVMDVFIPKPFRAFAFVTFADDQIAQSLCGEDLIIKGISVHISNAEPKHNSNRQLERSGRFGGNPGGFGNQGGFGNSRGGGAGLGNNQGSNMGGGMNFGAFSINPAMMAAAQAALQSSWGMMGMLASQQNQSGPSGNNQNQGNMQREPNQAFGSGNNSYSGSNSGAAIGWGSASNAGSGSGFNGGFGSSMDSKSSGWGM
row,Binder,binding signal
1,B1,5.79 R (bound/input frequency ratio)
2,B2,0.449 R (bound/input frequency ratio)
3,B3,2.14 R (bound/input frequency ratio)
4,B4,1.15 R (bound/input frequency ratio)
5,B5,0.368 R (bound/input frequency ratio)
6,B6,1.21 R (bound/input frequency ratio)
7,B7,0.376 R (bound/input frequency ratio)
8,B8,6.18 R (bound/input frequency ratio)
9,B9,6.58 R (bound/input frequency ratio)
10,B10,6.35 R (bound/input frequency ratio)
11,B11,7.14 R (bound/input frequency ratio)
12,B12,5.51 R (bound/input frequency ratio)
13,B13,7.04 R (bound/input frequency ratio)
14,B14,3.79 R (bound/input frequency ratio)
15,B15,4.48 R (bound/input frequency ratio)
16,B16,5.26 R (bound/input frequency ratio)
